# Several values for one entry are separate records, joined by “and”; a condition that tells them apart may be missing. Equal values may be shown once. Inconclusive results are not listed. Where a call stands in place of a potency, no number is given. More than one record can exist for a structure, and the calls need not agree. Activity calls are given as the source filed them. The call rests on the fitted dose curve; in most records, active means well fitted curve in the direction sought with a large enough effect; inconclusive means small, poorly fitted or top-dose-only effect, or another doubt; inactive means no such curve, though single readings can be large; an effect the other way counts as inactive or inconclusive.
# Columns and labels:
# [1] = Viability qHTS for spleen associated tyrosine kinase inhibitor (SYKi) naive MV4-11 cells (AID 1963823); further: nearly all actives have a fitted effect of over 40% in size
# Summary of the method: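 Read-out: CellTiter-Glo luminescence. Exposure: 72 hr, 37 C, 5% CO2, 95% humidity. Cells: MV4-11 without SYK inhibitor history, 500/well, qHTS format.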
# [2] = Viability qHTS for spleen associated tyrosine kinase inhibitor (SYKi) drug resistant MV4-11 cells (AID 1963824); further: nearly all actives have a fitted effect of over 35% in size
# Summary of the method: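 SYK inhibitor-resistant MV4-11 AML cells, 500 per well, added to predispensed compounds and incubated 72 hr at 37 C, 5% CO2. Viability measured by CellTiter-Glo luminescence after 10 min at room temperature.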
# [3] = Quantitative highthroughput screen to assess conditional lethalithy of NOMO1 cells grown in RPMI1640 with untreated serum (RPMI+s) (AID 1963876); further: nearly all actives have a fitted effect of over 35% in size
# Summary of the method: (§1)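 Each medium arm—HPLM with 10% dialyzed FBS, or RPMI1640 with 5 mM glucose and 10% untreated or dialyzed FBS—was screened against an 11-point, 3-fold compound titration for 48 h at 37 °C, with CellTiter-Glo luminescence as endpoint.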
# [4] = Quantitative highthroughput screen to assess conditional lethalithy of NOMO1 cells grown in RPMI1640 with dialyzed fetal bovine serum (RPMI+ds) (AID 1963877); further: nearly all actives have a fitted effect of over 30% in size; on Viability: series mostly up to about 46 µM
# Summary of the method: as §1
# [5] = Quantitative highthroughput screen to assess conditional lethalithy of NOMO1 cells grown in Human Plasma-Like Medium with dialyzed fetal bovine serum (HPLM+ds) (AID 1963878); further: nearly all actives have a fitted effect of over 35% in size
# Summary of the method: as §1
# [6] = Quantitative highthroughput screen to assess conditional lethalithy of P12 Ichikawa cells grown in Human Plasma-Like Medium with dialyzed fetal bovine serum (HPLM+ds) (AID 1963879); details: Potency: viability; further: nearly all actives have a fitted effect of over 35% in size; on Viability: series mostly up to about 46 µM
# Summary of the method: as §1
# [7] = Quantitative highthroughput screen to assess conditional lethalithy of P12 Ichikawa cells grown in RPMI1640 with untreated serum (RPMI+s) (AID 1963881); details: Potency: viability; further: nearly all actives have a fitted effect of over 35% in size; on Viability: series mostly up to about 46 µM
# Summary of the method: as §1
# [8] = Quantitative highthroughput screen to assess conditional lethalithy of SEM cells grown in Human Plasma-Like Medium with dialyzed fetal bovine serum (HPLM+ds) (AID 1963882); further: nearly all actives have a fitted effect of over 35% in size; on Viability: series mostly up to about 46 µM
# Summary of the method: as §1
# [9] = Quantitative highthroughput screen to assess conditional lethalithy of SEM cells grown in RPMI1640 with unreated serum (RPMI+s) (AID 1963883); further: nearly all actives have a fitted effect of over 35% in size
# Summary of the method: as §1
# [10] = Quantitative highthroughput screen to assess conditional lethalithy of SEM cells grown in RPMI1640 with dialyzed fetal bovine serum (RPMI+ds) (AID 1963884); further: nearly all actives have a fitted effect of over 35% in size; on Viability: series mostly up to about 46 µM
# Summary of the method: as §1
# [11] = Cellular viability qHTS for adrenocortical cancer (ACC) cell line NCI-H295R (AID 1963990); further: nearly all actives have a fitted effect of over 60% in size
# Summary of the method: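 CellTiter-Glo ATP luminescence, read 48 h after compound addition, measured viability of NCI-H295R adrenocortical cells grown serum-free with ITS. Final concentrations spanned up to 46 uM. Data normalized to DMSO and doxorubicin, fitted for IC50 and maximal response.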
# [12] = Cellular viability qHTS for adrenocortical cancer (ACC) cell line SW-13 (AID 1963989); details: SW-13 ACC cells viability, CellTiter-Glo, 48 h; activity (max response): stronger effect = lower value; further: nearly all actives have a fitted effect of over 65% in size;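 on activity (max response): cells grown in serum-free medium with ITS supplement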
# Summary of the method: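 Viability was read as CellTiter-Glo luminescence after 48 h compound treatment (up to 46 uM final) of SW-13 cells grown serum-free; titration curves were fit with a four-parameter logistic model to give IC50 and efficacy.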
# [13] = Quantitative highthroughput screen to assess conditional lethalithy of P12 Ichikawa cells grown in RPMI1640 with dialyzed fetal bovine serum (RPMI+ds) (AID 1963880); details: Potency: P12-Ichikawa viability; further: nearly all actives have a fitted effect of over 35% in size
# Summary of the method: as §1
# Potency means the concentration at half of the fitted maximal effect.
SMILES,Potency [1],Potency [2],Potency [3],Potency [4],Potency [5],Potency [6],Potency [7],Potency [8],Potency [9],Potency [10],Potency [11],Potency [12],Potency [13],activity (max response) [12]
CC(C)(C)C(=O)OCOP(=O)(COCCn1cnc2c(N)ncnc21)OCOC(=O)C(C)(C)C,944 nM (active) and 372 nM (active),944 nM (active) and 411 nM (active),0.235 µM (active),0.418 µM (active),1.18 µM (active),0.526 µM (active),0.332 µM (active),0.469 µM (active),0.105 µM (active),0.105 µM (active),18.4 µM (active) and 12.6 µM (active),–,–,–
Cc1cc(CN2CCN(c3c(Br)cnc4nc(-c5ccc(N6CCN(C)CC6)cc5)[nH]c34)CC2)no1,0.0231 µM (active),29.1 nM (active) and 105 nM (active),inactive,1.05 µM (active),16.6 µM (active),1.05 µM (active),0.935 µM (active),0.935 µM (active),0.743 µM (active),0.743 µM (active),28.2 µM (active),31.6 µM (active),–,–
Cn1cc(-c2ccncc2)c(-c2ccc(OCc3ccc4ccccc4n3)cc2)n1,4.11 µM (active),7.42 µM (active),inactive,inactive,inactive,14.8 µM (active),–,inactive,inactive,–,–,–,8.33 µM (active),–
O=C(O)Cc1cccc(OCCCN(Cc2cccc(C(F)(F)F)c2Cl)CC(c2ccccc2)c2ccccc2)c1,20.9 µM (active),16.6 µM (active),inactive,inactive,inactive,inactive,inactive,inactive,–,inactive,22.4 µM (active),–,–,–
CC1(C)CNc2cc(NC(=O)c3cccnc3NCc3ccncc3)ccc21,2.31 µM (active),5.17 µM (active) and 5.9 µM (active),inactive,inactive,inactive,inactive,inactive,–,–,–,inactive,–,inactive,-22.3% (inactive)
CC(C)NCC(O)c1ccc(O)c(O)c1 (centres undefined),inactive,inactive,5.9 µM (active),7.43 µM (active),4.69 µM (active),6.62 µM (active),7.43 µM (active),–,–,–,inactive,–,9.35 µM (active),9.6% (inactive) and -17.4% (inactive)
CCS(=O)(=O)c1cccc(-c2cc(C(=O)NC3CCN(C)CC3)c(C)c3[nH]c4ncc(C)cc4c23)c1,40.4 nM (active) and 59 nM (active),36 nM (active) and 66.1 nM (active),14.8 µM (active),11.8 µM (active),6.62 µM (active),0.264 µM (active),0.235 µM (active),0.469 µM (active),0.296 µM (active),–,17.8 µM (active),1 µM (active),–,–
Cc1onc(-c2ccccc2Cl)c1C(=O)N[C@@H]1C(=O)N2[C@@H]1SC(C)(C)[C@@H]2C(=O)O,inactive,inactive,inactive,inactive,inactive,inactive,inactive,inactive,inactive,inactive,inactive,–,–,0.896% (inactive)
CC1CNc2c(cccc2S(=O)(=O)N[C@@H](CCCN=C(N)N)C(=O)N2CC[C@@H](C)C[C@@H]2C(=O)O)C1 (some centres undefined),inactive,inactive,inactive,inactive,inactive,inactive,–,inactive,inactive,inactive,inactive,–,inactive,-14.2% (inactive)
CCC(C)n1ncn(-c2ccc(N3CCN(c4ccc(OC[C@H]5CO[C@](Cn6cncn6)(c6ccc(Cl)cc6Cl)O5)cc4)CC3)cc2)c1=O (some centres undefined),2.88 µM (active),1.59 µM (active),inactive,inactive,inactive,inactive,–,–,inactive,–,inactive,–,inactive,-10.2% (inactive) and 8.84% (inactive)
O=c1[nH]nc(OCCCc2ccc(Cl)cc2)c(NCc2cccnc2)c1Br,4.11 µM (active),4.11 µM (active),11.8 µM (active),5.9 µM (active),2.96 µM (active),5.9 µM (active),–,0.743 µM (active),6.62 µM (active),–,–,7.94 µM (active),5.26 µM (active),–
O=C(NCCCNc1nc(Nc2cccc(NC(=O)N3CCCC3)c2)ncc1I)c1cccs1,0.0517 µM (active),164 nM (active) and 263 nM (active),inactive,inactive,inactive,inactive,inactive,–,–,–,inactive,–,inactive,–
NS(=O)(=O)c1cc2c(cc1Cl)NC=NS2(=O)=O,inactive,inactive,inactive,inactive,inactive,inactive,–,inactive,inactive,inactive,inactive,–,inactive,2.09% (inactive) and 0.632% (inactive)
C[C@](N)(Cc1ccc(O)c(O)c1)C(=O)O,inactive,inactive and 16.6 µM (active),inactive,inactive,inactive,inactive,inactive,26.4 µM (active),–,23.5 µM (active),inactive,–,–,12% (inactive) and -6.33% (inactive)
N[C@@]1(C(=O)O)CS(=O)(=O)[C@H]2[C@H](C(=O)O)[C@H]21,inactive,inactive,inactive,inactive,inactive,inactive,inactive,–,–,–,inactive,–,inactive,10.9% (inactive)
